Screening data: PubChem, National Center for Advancing Translational Sciences (NCATS)
Most compounds without a hit are left out; they make up all but 11% or so of the library.
ERK AVP block = qHTS Assay for Inhibitors of the ERK Signaling Pathway using a Homogeneous Screening Assay; 72,000 tested, 0.99% active; AID 995, 2007; HEK293-V1b, vasopressin-stimulated pERK AlphaScreen; Potency, µM (doses to about 57.5 µM), usual class: inhibitors; note: nearly all actives have a fitted effect of over 55% in size
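Phosphorylated ERK1/2 detected via AlphaScreen bead proximity in lysates of V1b-expressing HEK293 cells given 25 nM vasopressin for 5 min after 30 min compound exposure (37 °C). AC50 from Hill equation; basal DMSO 0%, vasopressin 100%.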
HSD17B inhib = qHTS Assay for Inhibitors of HSD17B4, hydroxysteroid (17-beta) dehydrogenase 4; 3-hydroxyacyl-CoA dehydrogenase type-2 (Homo sapiens), Q99714; recombinant HSD17B10, NADH fluorescence kinetic; Potency, µM (series often up to 57.1 µM), hits mostly inhibitors; 75,000 tested, 7.6% active;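 note: the protocol describes HADH2 (HSD17B10) and not the HSD17B4 of the title; nearly all actives have a fitted effect of over 70% in size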
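Enzyme plus compound, 15 min room temperature; substrate mix added (NAD+ 1 mM, beta-hydroxybutyryl-CoA 90 uM final); plates read kinetically for NADH fluorescence. HADH2 was His-tagged, E. coli-derived, 20 nM.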
HADH2 inh = qHTS Assay for Inhibitors of HADH2 (Hydroxyacyl-Coenzyme A Dehydrogenase, Type II); Potency, µM (doses to about 57.1 µM), hits mostly inhibitors; 73,000 tested, 3.4% active; recombinant HADH2, NADH fluorescence, beta-hydroxybutyryl-CoA; AID 886, 2007; note: nearly all actives have a fitted effect of over 60% in size
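His-tagged recombinant enzyme from E. coli, 20 nM, preincubated 15 min RT with compound; reaction started with 1 mM NAD+ and 90 uM beta-hydroxybutyryl-CoA in 100 mM Tris-HCl pH 9.0. NADH fluorescence (ex 360/em 450) read over 4 min; last-minus-first difference.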
15-hLO inh = qHTS Assay for Inhibitors of 15-hLO (15-human lipoxygenase). Polyunsaturated fatty acid lipoxygenase ALOX15 (Homo sapiens), P16050. purified 15hLO-1, xylenol orange hydroperoxide absorbance. Potency, µM (doses to about 57.1 µM), actives largely listed as inhibitors. 74,000 tested, 1.4% active; note: nearly all actives have a fitted effect of over 55% in size
Target sequence (P16050 whole entry, looked up): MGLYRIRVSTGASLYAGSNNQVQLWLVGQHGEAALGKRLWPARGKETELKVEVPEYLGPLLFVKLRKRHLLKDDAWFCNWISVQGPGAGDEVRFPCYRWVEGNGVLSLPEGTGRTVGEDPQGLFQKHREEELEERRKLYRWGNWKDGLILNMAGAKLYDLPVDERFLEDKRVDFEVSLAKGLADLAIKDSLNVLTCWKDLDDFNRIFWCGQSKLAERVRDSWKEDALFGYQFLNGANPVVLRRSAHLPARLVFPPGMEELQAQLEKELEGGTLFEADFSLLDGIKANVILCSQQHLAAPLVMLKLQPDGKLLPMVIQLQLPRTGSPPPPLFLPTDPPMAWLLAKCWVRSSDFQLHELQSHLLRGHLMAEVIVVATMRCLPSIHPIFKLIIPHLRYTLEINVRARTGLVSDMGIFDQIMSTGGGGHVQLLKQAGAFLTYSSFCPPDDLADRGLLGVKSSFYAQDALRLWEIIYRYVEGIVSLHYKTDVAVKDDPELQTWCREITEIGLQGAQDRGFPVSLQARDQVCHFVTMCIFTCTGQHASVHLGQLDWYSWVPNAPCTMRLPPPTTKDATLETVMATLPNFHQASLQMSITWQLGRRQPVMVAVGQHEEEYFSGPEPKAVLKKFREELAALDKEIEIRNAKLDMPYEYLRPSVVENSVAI
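40 nM 15hLO-1 + cpd, 15 min RT; start w/ 50 uM AA (final), 6 min RT; stop/detect w/ 200 uM XO + 300 uM Fe(II) in 50 mM H2SO4, 30 min; A573/A405. Buffer 25 mM Hepes pH 7.5, 0.01% Triton X-100. No-enzyme wells as negative control.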
FLuc inh = qHTS Assay for Inhibitors of Firefly Luciferase | Luciferin 4-monooxygenase (Photinus pyralis), P08659 | purified firefly luciferase, luminescence, 8 min | Potency, µM (titrated, usually from 57.1 µM), hits mostly inhibitors | 72,000 tested, 2.2% active; note: nearly all actives have a fitted effect of over 40% in size
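Here, luciferase activity is measured as luminescence following an 8 min room-temperature reaction at 10 uM ATP, pH 7.2. Every library sample is titrated.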
Bst PK mod = Pyruvate Kinase | Potency, µM | purified pyruvate kinase, luminescence ATP production; ribose 5-phosphate activator present at AC10 | AID 361, 2006 | 51,000 tested, 1.2% active; in the data active = potency below about 11 µM; inconclusive = mostly about 12 µM to 25 µM;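 the screen sought inhibitors and activators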
A number is an active result; ! = a repeat was not active; [ ] = remark or other dose. Unless noted, calls come from the whole dose curve; as a rule, active = well fitted curve in the direction sought with a large enough effect; inconclusive = small, poorly fitted or top-dose-only effect, or another doubt; inactive = no such curve, though single readings can be large; an effect the other way counts as inactive or inconclusive.

How did CCCCc1ccc2[nH]cc(CCN)c2c1 do in these assays?
ERK AVP block: inactive; HSD17B inhib: inactive; HADH2 inh: inactive; 15-hLO inh: inactive; FLuc inh: inactive; Bst PK mod: inactive

Results for O=C(CN1C(=O)COc2ccc(Cl)cc21)Nc1ccc2c(c1)OCCO2 ?
ERK AVP block: inactive; HSD17B inhib: inactive; HADH2 inh: inactive; 15-hLO inh: inconclusive; FLuc inh: inactive; Bst PK mod: 3.6

How did COc1cc(CN2C(=O)NC(=O)C3(Cc4cc(C)ccc4N(C)C3)C2=O)cc(OC)c1 (centres undefined) do in these assays?
ERK AVP block: inactive; HSD17B inhib: inactive; HADH2 inh: inactive; 15-hLO inh: inactive; FLuc inh: inactive; Bst PK mod: inactive

How did Nc1ccccc1C(=O)OCCc1ccccc1 do in these assays?
ERK AVP block: inactive; HSD17B inhib: 32µM; HADH2 inh: inactive; 15-hLO inh: inactive

What do the screens show for `ClC(Cl)=C(c1ccc(Cl)cc1)c1ccc(Cl)cc1`?
ERK AVP block: inactive; HSD17B inhib: inactive; HADH2 inh: inactive; 15-hLO inh: inactive

What do the screens show for `N#CC(Cl)Cl`?
ERK AVP block: inactive; HSD17B inhib: inactive; HADH2 inh: inactive; 15-hLO inh: inconclusive

What do the screens show for `CC(=O)[O][Hg][c]1ccccc1`?
ERK AVP block: inconclusive; HSD17B inhib: 0.25µM; HADH2 inh: 3.2µM; 15-hLO inh: 0.013µM

Results for CC1(C)CN=C(Nc2nc3ccccc3s2)S1 ?
ERK AVP block: inactive; HSD17B inhib: inactive; HADH2 inh: inactive; 15-hLO inh: inactive; FLuc inh: 16µM

How did O=C(c1ccc2nc3ccc(Cl)cc3c(=O)n2c1)N1CCC2(CC1)OCCO2 do in these assays?
ERK AVP block: inactive; HSD17B inhib: 32µM; HADH2 inh: inconclusive; 15-hLO inh: inactive; FLuc inh: inactive

Results for CC[n+]1c(-c2ccccc2)c2cc(N)ccc2c2ccc(N)cc21 ?
ERK AVP block: inconclusive; HSD17B inhib: 20µM!; HADH2 inh: inactive; 15-hLO inh: 10µM!

What do the screens show for `N[C@H](Cc1c[nH]c2ccccc12)P(=O)(O)O`?
ERK AVP block: inactive[11.5 µM]; HSD17B inhib: inactive[11.4 µM]; HADH2 inh: inactive[11.4 µM]; 15-hLO inh: inactive[11.4 µM]; FLuc inh: inactive[11.4 µM]

How did COc1ccc(Cn2c(N)c(C(=O)NCc3ccco3)c3nc4ccccc4nc32)cc1 do in these assays?
ERK AVP block: inactive; HSD17B inhib: 32µM; HADH2 inh: inactive; 15-hLO inh: inconclusive; FLuc inh: inactive

How did C#CCO do in these assays?
ERK AVP block: inactive; HSD17B inhib: inactive; HADH2 inh: inactive; 15-hLO inh: inactive

What do the screens show for `Clc1cccc(N2CCNCC2)c1`?
ERK AVP block: inactive; HSD17B inhib: inactive; HADH2 inh: inactive; 15-hLO inh: inactive; FLuc inh: inactive

What do the screens show for `O=C(O)[C@H](Cc1cnc[nH]1)N1C(=O)c2ccccc2C1=O`?
ERK AVP block: inactive[11.5 µM]; HSD17B inhib: inactive[11.4 µM]; HADH2 inh: inactive[11.4 µM]; 15-hLO inh: inactive[11.4 µM]; FLuc inh: inactive[11.4 µM]

Results for CN(C)[C@@H]1C(=O)C(C(N)=O)=C(O)[C@]2(O)C(=O)C3=C(O)c4c(O)cccc4[C@](C)(O)[C@H]3C[C@@H]12 ?
ERK AVP block: inactive[11.5 µM]; HSD17B inhib: 2µM; HADH2 inh: 3.2µM; 15-hLO inh: inconclusive; FLuc inh: inactive[11.4 µM]

What do the screens show for `Cn1ccnc1P(=S)(c1nccn1C)N1CCOCC1`?
ERK AVP block: inactive; HSD17B inhib: inactive; HADH2 inh: 25µM; 15-hLO inh: inactive; FLuc inh: inactive; Bst PK mod: inactive

How did CC(C)CCn1c(N)c(C(=O)OCC2CCCO2)c2nc3ccccc3nc21 (centres undefined) do in these assays?
ERK AVP block: inactive; HSD17B inhib: 25µM; HADH2 inh: inconclusive; 15-hLO inh: inactive; FLuc inh: inactive; Bst PK mod: inactive

Results for CCCCOCCCn1c(N)c(C(=O)OCCOC)c2nc3ccccc3nc21 ?
FLuc inh: inactive; Bst PK mod: inactive

Results for CC1(C)CCC(C)(C)c2c1ccc(O)c2Cc1c(O)ccc2c1C(C)(C)CCC2(C)C ?
ERK AVP block: inactive[11.5 µM]; HSD17B inhib: inactive[11.4 µM]; HADH2 inh: inactive[11.4 µM]; 15-hLO inh: inactive[11.4 µM]; FLuc inh: inactive[11.4 µM]

Results for C[C@H](N[C@@H](C)CCc1ccccc1)[C@H](O)c1ccc(O)cc1 ?
ERK AVP block: inconclusive; HSD17B inhib: inactive; HADH2 inh: inactive; 15-hLO inh: inactive; FLuc inh: inactive

How did CCCCCn1c(N)c(C(=O)NCCN2CCOCC2)c2nc3ccccc3nc21 do in these assays?
ERK AVP block: inactive; HSD17B inhib: 25µM; HADH2 inh: inconclusive; 15-hLO inh: inactive; FLuc inh: inactive; Bst PK mod: inactive

Results for CC(C)C[C@H]1C(=O)N2CCCC2[C@]2(O)O[C@](NC(=O)[C@@H]3C=C4c5cccc6[nH]cc(c56)CC4N(C)C3)(C(C)C)C(=O)N12 (some centres undefined) ?
ERK AVP block: inactive; HSD17B inhib: 7.9µM; 15-hLO inh: inactive

How did COc1ccc(C(O)P(=O)(OC2CCCCC2)c2ccc(N(C)C)cc2)cc1OC (centres undefined) do in these assays?
ERK AVP block: inactive; HSD17B inhib: 4µM; HADH2 inh: inconclusive; 15-hLO inh: inconclusive; FLuc inh: inactive; Bst PK mod: inactive

Results for CCCCCCOC(=O)c1ccccc1N ?
ERK AVP block: inactive; HSD17B inhib: inconclusive; HADH2 inh: inactive; 15-hLO inh: inactive; FLuc inh: inactive

How did O=C(O)C[C@H]1OCC=C2CN3CC[C@@]45C6=CC(=O)C(=O)C([N+](=O)[O-])=C6N[C@H]4[C@H]1[C@H]2C[C@@H]35 do in these assays?
ERK AVP block: inactive[11.5 µM]; HSD17B inhib: inactive[11.4 µM]; HADH2 inh: inactive[11.4 µM]; 15-hLO inh: inactive[11.4 µM]; FLuc inh: inactive[11.4 µM]

What do the screens show for `CN(C)[C@@H]1C(=O)C(C(N)=O)=C(O)[C@@]2(O)C(=O)C3=C(O)c4c(O)cccc4[C@@](C)(O)[C@H]3[C@H](O)[C@@H]12`?
ERK AVP block: inactive; HSD17B inhib: 6.3µM; HADH2 inh: inconclusive; 15-hLO inh: inconclusive; FLuc inh: inactive; Bst PK mod: inactive

What do the screens show for `Cc1cc2c(s1)NC(=O)CN=C2c1cccs1`?
ERK AVP block: inactive; HSD17B inhib: inactive; HADH2 inh: inactive; 15-hLO inh: inactive; FLuc inh: inactive; Bst PK mod: inactive

Results for O=C1Nc2ccccc2C2(CCN(CCc3ccc(C(F)(F)F)cc3)CC2)O1 ?
ERK AVP block: 16µM; HSD17B inhib: inactive; HADH2 inh: inactive; 15-hLO inh: inconclusive

Results for O=C(c1cccc(N2CCCC2=O)c1)N1CCC2(CC1)OCCO2 ?
ERK AVP block: inactive; HSD17B inhib: inactive; HADH2 inh: inactive; 15-hLO inh: inactive; FLuc inh: inactive; Bst PK mod: inactive
